Out of some 270,000 compounds screened, about 5,800 (2.1%) were called active. Where a call stands in place of a potency, no number is given. Inconclusive results (about 16%) are left out. Calls follow the shape of the dose curve; as a rule, active = well fitted inhibition curve with a large enough effect; inconclusive = small, poorly fitted or top-dose-only effect; inactive = flat fitted curve, though single readings scatter. For the sample, actives were picked, then their nearest neighbours and some compounds at random.
Each molecule was assayed against Microtubule-associated protein tau (Homo sapiens) (UniProt P10636) (assay: qHTS for Inhibitors of Tau Fibril Formation, Thioflavin T Binding). Details: recombinant tau K18 P301L (four-repeat tau fragment), heparin-induced fibrillization, ThT fluorescence; series mostly up to 57.4 µM.
Procedure, shortened: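 In this qHTS, human K18 P301L tau is incubated with compound and heparin for 6 hr at 37 C, and Thioflavin T fluorescence then reports fibril load.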
Also: nearly all actives have a fitted effect of over 55% in size.
Potency is read from the fitted curve at half-maximal effect.

Sequence of Microtubule-associated protein tau (Homo sapiens) (P10636 561-689 P618L limits assumed): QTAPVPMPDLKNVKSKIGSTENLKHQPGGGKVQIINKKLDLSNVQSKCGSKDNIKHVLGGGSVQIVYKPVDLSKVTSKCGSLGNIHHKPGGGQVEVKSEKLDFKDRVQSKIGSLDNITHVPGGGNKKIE

Compound | Potency
Cc1cccc(C2=N/C(=C/c3cccs3)C(=O)O2)c1 | inactive
COc1cc(/C=N/Nc2nc3ccccc3s2)ccc1O | 5.62 µM (active)
CCOc1ccc(/C(O)=C2\C(=O)C(=O)N(c3ccc(OC)cc3)C2c2ccccc2[N+](=O)[O-])cc1 (centres undefined) | 5.01 µM (active)
O=C(O)c1ccc2c(c1)C(=O)N(NC(=O)c1ccc(O)cc1)C2=O | inactive
COc1ccc(Cl)cc1NC(=O)C(C)Sc1nc2c(c(=O)[nH]1)CCCC2 (centres undefined) | inactive
Cc1ccc(C)c(N2CCN(c3ccc4cc(S(=O)(=O)N5CCC(C)CC5)ccc4n3)CC2)c1 | inactive
CC1=C(c2ccc(C)c(C)c2)S(=O)(=O)NC1=NCc1ccccc1Cl | inactive
O=C1c2ccccc2C(=O)c2c1cccc2N1CCN(Cc2ccccc2)CC1 | 14.1 µM (active)
O=c1c(NCc2cccs2)nccn1-c1ccccc1 | inactive
Cc1cc(C)n(-c2ccc(C(=O)O)cc2[N+](=O)[O-])n1 | inactive
Cc1ccc(C(=O)CC2(O)C(=O)N(CCc3ccccc3)c3ccc(Br)cc32)cc1 (centres undefined) | inactive
Cc1ccc(C(=O)COC(=O)CCCC(=O)NC2CCCCC2)cc1[N+](=O)[O-] | inactive
COc1ccccc1C1/C(=C(/O)c2ccc(OC(C)C)cc2)C(=O)C(=O)N1c1cc(C)on1 (centres undefined) | inactive
Cc1ccccc1CCNC(=O)C1CCN(c2nc3ccccc3nc2C(F)(F)F)CC1 | inactive
COc1ccc2nc(Nc3nc(-c4cc5ccccc5oc4=O)cs3)sc2c1 | inactive
c1ccc(CNc2ncnc3[nH]ncc23)cc1 | inactive
Cc1[nH][nH]c(=O)c1C(c1ccc(-c2ccc(Cl)cc2)o1)c1c(C)[nH][nH]c1=O | 7.08 µM (active)
CCCC(=O)Nc1ccc(C(=O)NCCCn2ccnc2)cc1 | inactive
CCOc1ccc(C(=O)N2CCN(CCc3ccccn3)CC2)cc1 | inactive
Cc1ccc(-c2nc(SCc3ccc(Br)cc3)n3[nH]c(=O)cc3n2)cc1 | inactive
O=C(C1CCC(Cn2c(=O)c3sccc3n(Cc3ccccc3F)c2=O)CC1)N1CCCCC1 (centres undefined) | inactive
CCN(CC)C(=O)CSc1nc2cc3c(cc2c(=O)n1CCCC(=O)NCc1ccc2c(c1)OCO2)OCO3 | inactive
CN(C(=O)CSc1nc2ccccc2n1Cc1ccccc1C#N)c1ccccc1 | inactive
COc1ccc(NC(=O)CSc2nccn2C2CCCC2)cc1OC | inactive
CCOC(=O)C1=NO[C@@]2(C=C(Br)C(=O)[C@H]3O[C@H]32)C1 | 15.8 µM (active)

Compound | Potency
CCC(Sc1nc2n[nH]c(C)c2c(=N)n1-c1ccccc1Cl)C(=O)N(CC)CC (centres undefined) | inactive
O=[N+]([O-])c1cc(-c2nc(-c3ccccc3)no2)ccc1NCc1ccco1 | inactive
O=C(Nc1nnc(C2CC(=O)N(c3ccc(Cl)cc3)C2)s1)c1ccco1 (centres undefined) | inactive
Cc1ccc(Cl)cc1N(C)C(=O)C1CCCN(c2ncnc3onc(-c4ccc(F)cc4)c23)C1 (centres undefined) | inactive
COc1ccc2oc(=O)c(C(=O)O)cc2c1 | inactive
COc1cc(CNC2CCCC2)c(Br)cc1OCc1ccccc1 | inactive
C(=N\N1CCN(c2ccccn2)CC1)/C1=C(N2CCOCC2)C(=C/c2ccccc2)/CC1 | 11.2 µM (active)
COc1ccc(Cn2ccc3nc(C)c(C(=O)Nc4ccc(C)c(F)c4)cc3c2=O)cc1 | inactive
O=C(COc1ccc(Cl)cc1)Nc1ccccc1OCc1cc(=O)n2ccccc2n1 | inactive
Cc1c(NC(=O)CCC2CCCCC2)cc(C(=O)N2CCOCC2)cc1[N+](=O)[O-] | inactive
CSc1nc(-c2ccc(F)cc2)nc2c1Cc1c(CO)cnc(C)c1O2 | inactive
COc1ccc(/C=N/N=C2/C(=O)Nc3ccccc32)cc1O | 10 µM (active)
COc1ccc(S(=O)(=O)N2CCOCC2)cc1C(=O)Nc1nc2ccccc2s1 | inactive
CCOc1cccc(CNC(=O)c2ccc(N3CCCC3)c(NC(=O)Nc3ccccc3CC)c2)c1 | inactive
Cc1ccc(CCNC(=O)c2ccc(CNS(=O)(=O)c3ccc(C)cc3)cc2)cc1 | inactive
CCC1=Nc2cc(C(=O)NCCCOC(C)C)ccc2Sc2ccc(C)cc21 | inactive
Cn1c(=O)c2c(n3c4ccccc4nc13)NC(=O)CC2c1cccc(Cl)c1 (centres undefined) | inactive
Cc1ccc(N2C(=O)S/C(=C/c3cn(C)c4ccccc34)C2=O)cc1 | inactive
Nc1c(-c2cccc(Cl)c2)cnn1-c1cccc([N+](=O)[O-])c1 | 12.6 µM (active)
Cc1ccc(-c2nc(Cn3c(=O)cc(-c4ccccc4)c4c(C)nn(C)c43)c(C)o2)cc1 | inactive
COc1cc(-c2cc3n(C)c(C)c(CCC(=O)Nc4ccc(F)cc4)c(=O)n3n2)cc(OC)c1OC | inactive
CCS(=O)(=O)N1CCC(n2c(C)nc3cccnc32)CC1 | inactive
Cc1cc(C(=O)N/N=C/c2ccc(N3CCOCC3)cc2)c(C)o1 | 3.98 µM (active)
CNc1ccc(-c2nc(-c3ccco3)no2)cc1[N+](=O)[O-] | inactive
CSc1ccccc1NC(=O)CN(C)CC(=O)Nc1ccc(Cl)cc1[N+](=O)[O-] | inactive

Compound | Potency
COc1ccc(Cl)cc1C(=O)NNC(=S)NC1CCCC1 | inactive
CCc1ccc(N(CC)C(=O)CCn2cnc3onc(-c4ccc(F)cc4)c3c2=O)cc1 | inactive
Cc1ccnc(SCC(N)=O)n1 | inactive
CCOC(=O)CC1C(=O)NCCN1c1nc2c(C)cccn2c(=O)c1/C=C1\SC(=S)N(C(C)CC)C1=O (centres undefined) | 7.94 µM (active)
O=C(CCc1ccccc1)NCc1ccc2c(c1)CCN2C(=O)c1ccccc1 | inactive
O=C(CSc1cn(CC(=O)N2CCOCC2)c2ccccc12)Nc1ccccc1 | inactive
COc1ccc(-c2csc(Nc3ccc(O)cc3)n2)cc1 | 7.94 µM (active)
CCOc1ccccc1/C=c1\sc2nc(-c3ccco3)nn2c1=O | 22.4 µM (active)
O=C(N/N=C/c1ccc2c(c1)OCO2)C(=O)N1CCCC1 | inactive
O=C(CNC(=O)C(c1ccccc1)c1ccccc1)N/N=C\c1ccc2c(c1)OCO2 | inactive
Cc1cccn2c(=O)c(/C=C3\SC(=S)N(CC(C)C)C3=O)c(NCCCOC(C)C)nc12 | inactive
CN(Cc1ccco1)S(=O)(=O)c1nnc(NC(=O)c2ccccc2)s1 | inactive
Cc1cccc(C(=O)NNC(=O)c2cccc([N+](=O)[O-])c2)c1 | inactive
CCC(C)(C)NC(=O)C1c2ccccc2Oc2ccccc21 | inactive
CN1CCN(c2ccc(S(=O)(=O)Nc3ccccc3)cc2[N+](=O)[O-])CC1 | inactive
CCOc1ccc(OCC)c(NC(=O)c2cc(C)nc3c2c(C)nn3-c2cccc(Cl)c2C)c1 | inactive
COc1ccc(NC(C)=O)cc1NC(=O)CN1CCN(c2ccc(F)cc2)CC1 | inactive
O=C(NC1CC(=O)N(c2ccc(F)cc2)C1)c1ccc(S(=O)(=O)N2CCCC2)cc1 (centres undefined) | inactive
O=[N+]([O-])c1c(NCCO)cc(Sc2nc3ccccc3s2)c2nonc12 | 12.6 µM (active)
Cc1ccc(NS(=O)(=O)c2ccc(C)c(NC(=O)COc3ccc4ccccc4c3)c2)c(C)c1 | inactive
Cc1ccc(C(=O)Nc2c(C(=O)NC(C)(C)C)oc3ccccc23)cc1 | inactive
COc1ccc(C(=O)Nc2onc3c2CCCC3)cc1 | inactive
CCc1ccc2nc3sc(C(=O)Nc4nnc(CC)s4)c(N)c3cc2c1 | 3.98 µM (active)
CCCOc1ccc(-c2cccc(NS(=O)(=O)c3ccccc3)c2)nn1 | inactive
O=Cc1cn(Cc2ccccc2)nc1-c1cccnc1 | inactive

Compound | Potency
CCc1ccc(NS(=O)(=O)c2ccc3[nH]cc(C(=O)NCCc4cccc(C)c4)c(=O)c3c2)cc1 | inactive
COC(=O)c1ccc(NC(=O)c2cc(S(=O)(=O)N3CCC(C)CC3)cn2C)cc1 | inactive
Cc1cccc(C2CC(=O)Oc3c2c(=O)n(C)c2ccccc32)c1 (centres undefined) | inactive
COc1ccc(-c2csc(NC(=O)c3ccc(N4C(=O)CCC4=O)cc3)n2)cc1OC | inactive
CCCCNC(=O)CSc1nc2cc3c(cc2c(=O)n1CCCCCC(=O)NCc1ccc2c(c1)OCO2)OCO3 | inactive
Cc1cccc(CC(=O)Nc2cccc(-c3cn4cccnc4n3)c2)c1 | inactive
Cc1ccc(Cl)cc1NC(=O)NC1COc2ccccc2C1 (centres undefined) | inactive
CCc1nnc2c3ccccc3nc(N3CCN(c4ccc(C)cc4C)CC3)n12 | inactive
CCCS(=O)(=O)N1CCCC(C(=O)NCc2ccco2)C1 (centres undefined) | inactive
O=C1CN(C(=O)Nc2ccccc2C(F)(F)F)C(c2ccccc2)c2c(sc3c2CCCC3)N1 (centres undefined) | inactive
Cc1cccc(-n2c(C)cc(/C=N\NC(=O)c3cccs3)c2C)c1 | inactive
CC1(C)CC(=O)c2ccc(O)cc2O1 | inactive
CCc1ccccc1NC(=O)Cn1c(=O)n(CC2CCC(C(=O)NCCc3ccccc3)CC2)c(=O)c2ccccc21 (centres undefined) | inactive
C#CCN1C(=O)C(O)(CC(=O)c2cc(OC)ccc2OC)c2ccccc21 (centres undefined) | inactive
Cc1nc2ccccc2cc1O | inactive
CCOc1cc(C2C(C(=O)OC)=C(C)NC3=C2C(=O)c2ccccc23)ccc1O (centres undefined) | 14.1 µM (active)
Oc1ccc(N=Nc2nccs2)c(O)c1 | 3.55 µM (active)
CC(=O)Oc1cccc(N2C(=O)CC(Nc3ccc(N4CCOCC4)cc3)C2=O)c1 (centres undefined) | 15.8 µM (active)
O=C(CCN1C(=O)c2ccccc2C1=O)Nc1cccc(F)c1 | inactive
COc1cc(NC(=O)Cn2c(=O)n(Cc3ccco3)c(=O)c3oc4ccccc4c32)cc(OC)c1 | inactive
Clc1ccccc1CSc1nnc(-c2ccco2)c(-c2ccco2)n1 | 17.8 µM (active)
COc1ccc2nc(Nc3nc4cc5c(cc4s3)OCCO5)sc2c1 | 3.55 µM (active)
O=[N+]([O-])c1ccc(N/N=C/c2ccccc2)cc1 | 3.55 µM (active)
Cc1ccc(-n2ncc3c(N4CCC(C(N)=O)CC4)ncnc32)cc1 | inactive
